The term inhibition denotes the relative decrease from the control value, in per cent.

In test [1] the target is 5'-AMP-activated protein kinase catalytic subunit alpha-2 (Homo sapiens) (UniProt P54646). To be noted: at 1 µM.
Test [2] has as its target T1, NUAK family SNF1-like kinase 1 (Homo sapiens) (UniProt O60285).
T1 sequence (whole entry): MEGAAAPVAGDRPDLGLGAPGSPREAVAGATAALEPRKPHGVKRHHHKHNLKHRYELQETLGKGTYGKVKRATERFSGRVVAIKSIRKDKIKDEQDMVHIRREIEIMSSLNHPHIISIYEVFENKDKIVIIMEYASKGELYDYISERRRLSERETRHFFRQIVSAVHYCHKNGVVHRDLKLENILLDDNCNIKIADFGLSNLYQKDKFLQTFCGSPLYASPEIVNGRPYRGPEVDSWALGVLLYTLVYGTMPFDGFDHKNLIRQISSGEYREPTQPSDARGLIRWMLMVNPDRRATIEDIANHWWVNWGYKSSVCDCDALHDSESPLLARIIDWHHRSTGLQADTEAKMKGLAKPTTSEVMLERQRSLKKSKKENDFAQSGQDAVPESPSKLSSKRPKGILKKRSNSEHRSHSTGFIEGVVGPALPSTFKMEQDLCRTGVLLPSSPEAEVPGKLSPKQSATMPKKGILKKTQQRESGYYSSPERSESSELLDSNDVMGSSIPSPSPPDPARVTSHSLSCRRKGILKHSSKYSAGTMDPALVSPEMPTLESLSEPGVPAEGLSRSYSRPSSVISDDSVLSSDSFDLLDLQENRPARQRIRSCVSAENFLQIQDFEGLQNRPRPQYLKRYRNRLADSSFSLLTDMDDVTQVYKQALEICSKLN
To be noted: at 0.1 µM.

Test [3] deals with T1, NUAK family SNF1-like kinase 1 (Homo sapiens). The settings on record: at 1 µM.
Test [4] addresses T2, Serine/threonine-protein kinase BRSK1 (Homo sapiens) (UniProt Q8TDC3).
T2 sequence (whole entry): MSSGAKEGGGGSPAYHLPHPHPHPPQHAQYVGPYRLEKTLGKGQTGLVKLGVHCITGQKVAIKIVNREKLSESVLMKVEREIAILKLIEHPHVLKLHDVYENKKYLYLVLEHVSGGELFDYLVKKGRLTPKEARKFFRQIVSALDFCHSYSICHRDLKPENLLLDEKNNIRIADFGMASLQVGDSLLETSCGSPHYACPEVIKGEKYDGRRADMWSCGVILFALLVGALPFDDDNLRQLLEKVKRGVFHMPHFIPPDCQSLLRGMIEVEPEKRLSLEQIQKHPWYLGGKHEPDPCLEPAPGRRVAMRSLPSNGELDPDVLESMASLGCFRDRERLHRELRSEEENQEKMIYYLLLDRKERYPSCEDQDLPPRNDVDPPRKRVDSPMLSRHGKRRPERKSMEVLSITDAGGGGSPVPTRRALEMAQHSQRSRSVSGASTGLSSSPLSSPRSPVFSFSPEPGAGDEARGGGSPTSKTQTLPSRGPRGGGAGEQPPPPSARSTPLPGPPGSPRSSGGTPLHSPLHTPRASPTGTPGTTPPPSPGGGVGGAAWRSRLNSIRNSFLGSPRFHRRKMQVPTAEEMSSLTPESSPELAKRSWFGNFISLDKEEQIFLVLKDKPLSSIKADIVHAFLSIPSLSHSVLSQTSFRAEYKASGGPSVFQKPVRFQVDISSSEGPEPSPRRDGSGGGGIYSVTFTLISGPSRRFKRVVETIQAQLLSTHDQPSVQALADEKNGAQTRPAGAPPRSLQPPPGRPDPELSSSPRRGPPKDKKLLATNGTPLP
To be noted: at 0.1 µM.

Test [5] has as its target T2, Serine/threonine-protein kinase BRSK1 (Homo sapiens). To be noted: at 1 µM.
The target in test [6] is T3, Serine/threonine-protein kinase BRSK2 (Homo sapiens) (UniProt Q8IWQ3).
T3 sequence (whole entry): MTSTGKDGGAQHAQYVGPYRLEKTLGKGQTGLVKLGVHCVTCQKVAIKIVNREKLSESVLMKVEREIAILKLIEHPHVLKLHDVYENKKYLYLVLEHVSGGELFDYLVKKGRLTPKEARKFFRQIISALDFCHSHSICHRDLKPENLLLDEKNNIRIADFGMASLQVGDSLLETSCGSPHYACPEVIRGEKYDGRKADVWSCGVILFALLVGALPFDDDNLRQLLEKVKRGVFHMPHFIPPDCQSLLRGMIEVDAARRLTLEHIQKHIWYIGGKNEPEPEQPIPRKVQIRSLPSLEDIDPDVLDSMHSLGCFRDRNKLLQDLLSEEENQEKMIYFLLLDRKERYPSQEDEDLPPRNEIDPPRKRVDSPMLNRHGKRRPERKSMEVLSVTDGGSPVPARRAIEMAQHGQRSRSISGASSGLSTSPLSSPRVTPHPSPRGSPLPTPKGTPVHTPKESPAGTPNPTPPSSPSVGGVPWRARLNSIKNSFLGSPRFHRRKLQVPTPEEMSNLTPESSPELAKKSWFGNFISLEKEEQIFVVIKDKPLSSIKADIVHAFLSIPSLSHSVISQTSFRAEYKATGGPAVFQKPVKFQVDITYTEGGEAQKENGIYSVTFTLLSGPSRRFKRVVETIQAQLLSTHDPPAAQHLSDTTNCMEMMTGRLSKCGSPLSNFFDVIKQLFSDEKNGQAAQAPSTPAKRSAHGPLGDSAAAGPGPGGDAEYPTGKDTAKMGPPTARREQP
The settings on record: at 0.1 µM.

The target of test [7] is T3, Serine/threonine-protein kinase BRSK2 (Homo sapiens). To be noted: at 1 µM.
The target of test [8] is Calcium/calmodulin-dependent protein kinase type 1D (Homo sapiens) (UniProt Q8IU85). The settings on record: at 0.1 µM.
Sequence of Calcium/calmodulin-dependent protein kinase type 1D (Homo sapiens) (Q8IU85 whole entry, looked up): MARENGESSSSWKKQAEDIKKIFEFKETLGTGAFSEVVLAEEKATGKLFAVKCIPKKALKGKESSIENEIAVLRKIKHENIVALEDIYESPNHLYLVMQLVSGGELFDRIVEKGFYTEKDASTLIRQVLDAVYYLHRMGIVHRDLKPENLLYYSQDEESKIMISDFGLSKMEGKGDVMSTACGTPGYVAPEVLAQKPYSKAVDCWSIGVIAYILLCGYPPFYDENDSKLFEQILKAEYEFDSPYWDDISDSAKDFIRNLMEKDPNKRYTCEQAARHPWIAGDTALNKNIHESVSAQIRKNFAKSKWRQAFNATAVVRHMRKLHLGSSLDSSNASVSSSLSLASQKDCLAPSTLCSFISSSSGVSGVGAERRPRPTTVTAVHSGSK
For test [9] the target is unchanged. To be noted: at 1 µM.
Test [10] has as its target Calcium/calmodulin-dependent protein kinase type II subunit alpha (Homo sapiens) (UniProt Q9UQM7). The settings on record: at 0.1 µM.
Test [11] has the same target. To be noted: at 1 µM.
Test [12] concerns the target Calcium/calmodulin-dependent protein kinase type II subunit delta (Homo sapiens) (UniProt Q13557). The settings on record: at 0.1 µM.
Test [13] has the same target. The settings on record: at 1 µM.
Test [14] concerns the target T4, Calcium/calmodulin-dependent protein kinase type IV (Homo sapiens) (UniProt Q16566).
T4 sequence (whole entry): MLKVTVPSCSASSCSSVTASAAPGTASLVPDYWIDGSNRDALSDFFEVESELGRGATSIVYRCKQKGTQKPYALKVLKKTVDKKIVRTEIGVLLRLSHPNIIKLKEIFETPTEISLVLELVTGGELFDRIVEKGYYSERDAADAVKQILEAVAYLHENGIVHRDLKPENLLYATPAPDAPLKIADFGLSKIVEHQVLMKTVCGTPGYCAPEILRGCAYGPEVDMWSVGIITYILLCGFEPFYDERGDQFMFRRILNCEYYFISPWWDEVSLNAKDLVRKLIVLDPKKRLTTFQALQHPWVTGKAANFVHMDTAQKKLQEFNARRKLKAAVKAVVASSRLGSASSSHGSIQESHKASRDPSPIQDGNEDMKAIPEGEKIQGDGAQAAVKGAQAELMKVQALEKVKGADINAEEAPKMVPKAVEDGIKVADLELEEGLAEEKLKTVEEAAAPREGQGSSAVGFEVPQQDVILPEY
The settings on record: at 0.1 µM.

For test [15], the target named is T4, Calcium/calmodulin-dependent protein kinase type IV (Homo sapiens). The settings on record: at 1 µM.
For test [16], the target named is T5, Serine/threonine-protein kinase Chk1 (Homo sapiens) (UniProt O14757).
T5 sequence (whole entry): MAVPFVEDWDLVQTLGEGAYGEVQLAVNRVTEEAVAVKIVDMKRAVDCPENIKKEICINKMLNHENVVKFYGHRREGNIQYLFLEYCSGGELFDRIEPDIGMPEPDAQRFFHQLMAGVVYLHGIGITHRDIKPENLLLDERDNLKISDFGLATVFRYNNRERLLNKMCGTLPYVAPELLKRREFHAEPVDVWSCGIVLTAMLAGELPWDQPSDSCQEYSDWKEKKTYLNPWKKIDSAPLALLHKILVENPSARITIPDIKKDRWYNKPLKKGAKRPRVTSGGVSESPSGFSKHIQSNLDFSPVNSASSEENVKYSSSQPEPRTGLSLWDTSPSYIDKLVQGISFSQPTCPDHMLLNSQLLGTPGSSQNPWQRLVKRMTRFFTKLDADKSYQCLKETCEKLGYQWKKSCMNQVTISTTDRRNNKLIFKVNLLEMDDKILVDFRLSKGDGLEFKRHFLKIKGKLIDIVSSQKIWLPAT
To be noted: at 0.1 µM.

The target in test [17] is T5, Serine/threonine-protein kinase Chk1 (Homo sapiens). To be noted: at 1 µM.
Test [18] has as its target Serine/threonine-protein kinase Chk2 (Homo sapiens) (UniProt O96017). The settings on record: at 0.1 µM.
The target is the same in test [19]. To be noted: at 1 µM.
Test [20] concerns the target Death-associated protein kinase 1 (Homo sapiens) (UniProt P53355). The settings on record: at 0.1 µM.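 Note: reported figure is the mean inhibition of DAPK1.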

Sequence of Death-associated protein kinase 1 (Homo sapiens) (P53355 whole entry, looked up): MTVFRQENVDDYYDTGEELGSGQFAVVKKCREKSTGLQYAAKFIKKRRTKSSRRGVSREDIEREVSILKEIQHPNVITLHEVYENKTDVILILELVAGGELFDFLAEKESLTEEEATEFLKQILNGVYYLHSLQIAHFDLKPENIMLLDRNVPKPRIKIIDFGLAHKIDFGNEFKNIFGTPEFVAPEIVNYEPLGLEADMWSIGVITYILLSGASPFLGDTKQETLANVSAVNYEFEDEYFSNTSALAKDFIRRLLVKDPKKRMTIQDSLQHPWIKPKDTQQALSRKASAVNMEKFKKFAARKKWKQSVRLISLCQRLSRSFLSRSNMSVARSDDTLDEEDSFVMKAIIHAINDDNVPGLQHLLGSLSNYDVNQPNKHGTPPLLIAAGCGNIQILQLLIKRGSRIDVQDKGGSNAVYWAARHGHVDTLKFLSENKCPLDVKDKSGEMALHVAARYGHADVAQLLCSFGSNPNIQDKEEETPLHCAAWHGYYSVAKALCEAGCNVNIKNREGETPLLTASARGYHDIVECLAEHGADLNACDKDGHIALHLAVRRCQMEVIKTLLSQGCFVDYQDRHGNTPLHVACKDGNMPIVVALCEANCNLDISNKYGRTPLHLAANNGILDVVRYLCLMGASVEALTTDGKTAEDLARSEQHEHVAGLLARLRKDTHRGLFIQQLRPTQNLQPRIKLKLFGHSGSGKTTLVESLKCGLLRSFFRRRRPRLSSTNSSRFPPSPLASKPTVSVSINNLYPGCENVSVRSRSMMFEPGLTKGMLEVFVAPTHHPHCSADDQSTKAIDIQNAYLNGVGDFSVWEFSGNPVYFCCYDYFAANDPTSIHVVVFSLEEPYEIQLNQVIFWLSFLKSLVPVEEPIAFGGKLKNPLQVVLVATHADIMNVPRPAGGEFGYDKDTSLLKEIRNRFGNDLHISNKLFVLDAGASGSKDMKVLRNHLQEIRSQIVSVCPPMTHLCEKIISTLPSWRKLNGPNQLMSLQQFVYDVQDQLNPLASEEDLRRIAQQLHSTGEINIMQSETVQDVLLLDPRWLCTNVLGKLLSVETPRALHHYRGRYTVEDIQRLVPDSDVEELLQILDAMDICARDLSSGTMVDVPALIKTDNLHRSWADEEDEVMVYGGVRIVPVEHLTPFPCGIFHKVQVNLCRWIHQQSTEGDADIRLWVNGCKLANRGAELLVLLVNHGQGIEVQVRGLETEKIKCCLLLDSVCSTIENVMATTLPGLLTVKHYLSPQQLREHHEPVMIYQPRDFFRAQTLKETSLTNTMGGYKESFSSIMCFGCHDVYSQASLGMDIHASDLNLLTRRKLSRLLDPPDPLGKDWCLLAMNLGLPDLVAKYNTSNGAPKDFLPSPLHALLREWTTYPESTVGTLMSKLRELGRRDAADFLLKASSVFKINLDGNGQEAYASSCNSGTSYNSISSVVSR
Sequence of Calcium/calmodulin-dependent protein kinase type II subunit delta (Homo sapiens) (Q13557 whole entry): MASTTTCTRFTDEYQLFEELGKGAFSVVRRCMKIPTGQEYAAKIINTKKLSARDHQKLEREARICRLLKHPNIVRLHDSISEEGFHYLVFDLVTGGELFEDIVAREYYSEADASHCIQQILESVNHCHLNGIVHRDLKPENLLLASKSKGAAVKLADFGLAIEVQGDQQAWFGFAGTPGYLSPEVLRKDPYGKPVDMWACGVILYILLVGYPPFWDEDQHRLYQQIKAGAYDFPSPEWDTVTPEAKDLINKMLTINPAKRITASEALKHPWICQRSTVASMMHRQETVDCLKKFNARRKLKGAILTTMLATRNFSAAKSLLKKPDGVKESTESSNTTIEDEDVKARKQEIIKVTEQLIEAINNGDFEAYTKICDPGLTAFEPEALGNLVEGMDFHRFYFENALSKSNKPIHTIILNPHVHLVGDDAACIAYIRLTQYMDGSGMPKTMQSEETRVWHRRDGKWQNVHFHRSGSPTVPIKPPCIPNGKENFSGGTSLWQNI
Sequence of 5'-AMP-activated protein kinase catalytic subunit alpha-2 (Homo sapiens) (P54646 whole entry, looked up): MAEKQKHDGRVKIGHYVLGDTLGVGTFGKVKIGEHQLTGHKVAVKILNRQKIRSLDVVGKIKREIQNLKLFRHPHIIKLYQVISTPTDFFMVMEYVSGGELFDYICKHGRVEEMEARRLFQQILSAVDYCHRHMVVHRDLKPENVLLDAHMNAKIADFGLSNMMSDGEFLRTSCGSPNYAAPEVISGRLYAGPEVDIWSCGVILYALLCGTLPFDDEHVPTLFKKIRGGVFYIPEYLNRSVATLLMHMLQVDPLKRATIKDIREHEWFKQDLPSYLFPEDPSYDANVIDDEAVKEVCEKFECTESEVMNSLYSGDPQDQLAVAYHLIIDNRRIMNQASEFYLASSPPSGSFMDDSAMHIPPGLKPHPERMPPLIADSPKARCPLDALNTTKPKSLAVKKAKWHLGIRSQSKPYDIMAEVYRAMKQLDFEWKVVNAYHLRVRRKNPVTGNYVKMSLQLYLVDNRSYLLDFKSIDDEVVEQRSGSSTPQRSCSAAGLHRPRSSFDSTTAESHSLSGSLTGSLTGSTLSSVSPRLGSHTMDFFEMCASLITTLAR
Sequence of Serine/threonine-protein kinase Chk2 (Homo sapiens) (O96017 whole entry): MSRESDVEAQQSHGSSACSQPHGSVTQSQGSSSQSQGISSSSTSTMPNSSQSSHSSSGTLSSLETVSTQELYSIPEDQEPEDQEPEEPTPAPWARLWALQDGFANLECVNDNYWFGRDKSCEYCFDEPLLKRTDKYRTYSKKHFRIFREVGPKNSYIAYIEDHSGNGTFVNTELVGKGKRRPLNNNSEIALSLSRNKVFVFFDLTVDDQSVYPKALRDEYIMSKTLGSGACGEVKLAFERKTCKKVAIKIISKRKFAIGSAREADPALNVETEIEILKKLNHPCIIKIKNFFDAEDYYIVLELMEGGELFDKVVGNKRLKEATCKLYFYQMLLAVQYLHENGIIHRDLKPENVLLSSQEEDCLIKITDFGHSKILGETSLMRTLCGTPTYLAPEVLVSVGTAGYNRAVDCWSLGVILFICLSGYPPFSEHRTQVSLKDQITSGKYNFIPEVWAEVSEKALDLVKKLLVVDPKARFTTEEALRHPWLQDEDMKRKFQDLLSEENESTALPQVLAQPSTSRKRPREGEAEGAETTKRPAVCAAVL
Sequence of Calcium/calmodulin-dependent protein kinase type II subunit alpha (Homo sapiens) (Q9UQM7 whole entry): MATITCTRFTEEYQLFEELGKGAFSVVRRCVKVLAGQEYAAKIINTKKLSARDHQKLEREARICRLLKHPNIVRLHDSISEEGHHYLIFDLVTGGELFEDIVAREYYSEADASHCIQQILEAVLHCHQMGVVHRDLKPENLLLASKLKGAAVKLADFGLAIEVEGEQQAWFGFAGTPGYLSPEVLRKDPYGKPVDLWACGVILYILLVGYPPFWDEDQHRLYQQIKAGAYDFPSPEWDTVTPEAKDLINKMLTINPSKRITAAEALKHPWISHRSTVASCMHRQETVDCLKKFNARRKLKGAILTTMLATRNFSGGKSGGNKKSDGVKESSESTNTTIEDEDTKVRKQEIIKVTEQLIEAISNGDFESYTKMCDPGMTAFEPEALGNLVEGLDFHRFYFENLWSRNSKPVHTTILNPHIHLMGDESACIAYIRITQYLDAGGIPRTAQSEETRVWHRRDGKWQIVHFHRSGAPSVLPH

Consider `NC(=O)c1cc(-c2ccc(F)cc2)cc(-c2ccncc2)c1N`, for which the inhibition in [1] was 2.48%; in test [2], -0.64%; in test [3], -1.26%; in test [4] it was 0.38%; in test [5] it was -1.89%; in test [6], 1.65%. Also, the inhibition in test [7] was 2.63%; in test [8], -0.61%; in test [9] it was 0.29%; in test [10], 3.47%; in [11] it was 3.68%; in test [12], 1.36%. Further, the inhibition was found to be 3.98% in [13]; 0.77% in [14]; 0.56% in [15]; 0.67% in [16]; 0.41% in [17]; 3% in test [18]. The values for the inhibition in [19] and in test [20] were 3.74% and 1.26%, respectively.
Take `COc1cc2ncn(-c3cc(OCc4cccs4)c(C(N)=O)s3)c2cc1OC`: the inhibition in test [1] worked out at 5.5%; in test [2], 20.1%; in test [3] it was 63.2%; in test [4] it was 9%; in test [5], 50%; in test [6], 16.6%. Besides, the inhibition in test [7] came out at 60.6%; in [8], 0.15%; in [9], 0.12%; in [10], 2.87%; in [11], 1.67%; in test [12] it was 0.52%. In addition, the inhibition in [13] is 2.97%; in test [14] it was -3.4%; in [15], -4.06%; in test [16], 1.35%; in test [17], 3.75%; in [18] it was 2.01%. Besides, the inhibition in test [19] is 5.81%; in test [20], 0.06%.
For the compound `COc1cc2ncn(-c3cc(OCCc4ccccc4)c(C(N)=O)s3)c2cc1OC`, the inhibition in test [1] came out at 1.32%; in test [2], 1.92%; in [3], 9.13%; in test [4], 41.5%; in test [5] it was 76.9%; in test [6], 58.3%. In addition, the inhibition is 80.3% in test [7]; 0.21% in test [8]; 1.85% in test [9]; 1.3% in test [10]; 2.38% in [11]; 2.83% in test [12]. Besides, the inhibition was determined as 3.66% in [13]; 1.62% in test [14]; 0.6% in test [15]; 1.61% in test [16]; 7.39% in test [17]; 1.58% in test [18]. The inhibition in test [19] was found to be 4.01%; in test [20], 2.25%.
`COC(=O)Nc1nc2ccc(Sc3ccc(NC(=O)Nc4cc(C(F)(F)F)ccc4F)cc3)cc2[nH]1`: the inhibition in test [1] is 1.29%; in [2] it was 3.62%; in test [3] it was -4.85%; in test [4] it was -1.14%; in test [5], 0.16%; in test [6] it was -0.46%. The inhibition came out at 1.01% in [7]; 0.9% in [8]; 0.37% in [9]; 3% in test [10]; 4.35% in test [11]; 1.39% in test [12]. The inhibition is 2.79% in test [13]; 0.44% in [14]; 1.75% in [15]; 2.81% in test [16]; 1.17% in test [17]; -0.98% in test [18]. For the same compound, the inhibition was 0.37% in test [19] and 3.64% in test [20].

For the origin of these results see ChEMBL document CHEMBL1961873, “Compounds: GSK PKIS; Assays: Nanosyn kinase panel” (2012).
